Test [1] is described as follows: BSK_LPS_PGE2: BioMAP Diversity Plus: LPS Assay for Prostaglandin E2 (PGE2) Biomarker Activity (AID 2283082). The note with it: primary human HUVEC with PBMC; actives raise or lower the signal. The gist of the method: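 Compounds were added to the LPS co-culture of endothelium and PBMC, and PGE2 was measured by ELISA after 24 h. Responses in either direction were fitted with DMSO as baseline.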

Read-out in test [2]: Tissue Factor, F3 (gene 2152)
The experiment in a line: BSK_LPS_TissueFactor: BioMAP Diversity Plus: LPS Assay for Tissue Factor Biomarker Activity (AID 2283084). The note with it: primary human HUVEC with PBMC; actives raise or lower the signal. The gist of the method: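 HUVEC/PBMC co-culture, LPS-activated; CD142 ELISA read 24 h post-dose; bidirectional curve fit vs DMSO negative control.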

Read-out in test [3]: Tumor necrosis factor (Homo sapiens) (UniProt P01375)
The experiment in a line: BSK_LPS_TNFa: BioMAP Diversity Plus: LPS Assay for Tumour Necrosis Factor alpha (TNFa) Biomarker Activity (AID 2283085).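 For AC50: TNFa protein level quantified by ELISA in the co-culture.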 The following applies: primary human HUVEC with PBMC; actives raise or lower the signal. The gist of the method:
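Cells (umbilical vein endothelium plus peripheral blood mononuclear cells) were dosed with chemical, incubated 24 h, then TNFa was quantified by ELISA; values derive from bidirectional fitting with DMSO as baseline.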

Read-out in test [4]: Vascular cell adhesion molecule 1 (VCAM1), VCAM1 (gene 7412)
The test can be described thus: BSK_LPS_VCAM1: BioMAP Diversity Plus: LPS Assay for Vascular cell adhesion molecule 1 (VCAM1) Biomarker Activity (AID 2283086). The following applies: primary human HUVEC with PBMC; actives raise or lower the signal. In short, it runs like this:
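Cells are dosed in an LPS-stimulated endothelial/mononuclear co-culture and, after 24 h, VCAM-1 is quantified by ELISA. Activity in either direction is fitted relative to the DMSO negative control.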

Read-out in a further test: CD38, CD38 (gene 952)
The experiment in a line: BSK_SAg_CD38: BioMAP Diversity Plus: SAg Assay for CD38 Biomarker Activity (AID 2283087). The note with it: primary human HUVEC with PBMC; actives raise or lower the signal. The gist of the method:
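CD38 quantified by ELISA (fluorescence) in a superantigen-activated endothelial cell–PBMC co-culture at 24 h post-dose. Activity fitted in both directions relative to DMSO; parallel SRB and Alamar Blue cytotoxicity read-outs.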

Read-out in a further test: CD40, CD40 (gene 958)
The experiment in a line: BSK_SAg_CD40: BioMAP Diversity Plus: SAg Assay for CD40 Biomarker Activity (AID 2283088). The following applies: primary human HUVEC with PBMC; actives raise or lower the signal. The gist of the method: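 HUVEC/PBMC co-culture, 24 h post-dose; CD40 by ELISA, fluorescence intensity; bidirectional fit vs DMSO negative control.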

Read-out in another test: CD69, CD69 (gene 969)
The experiment in a line: BSK_SAg_CD69: BioMAP Diversity Plus: SAg Assay for CD69 Biomarker Activity (AID 2283089).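 For AC50: cell surface CD69 protein quantified by ELISA with fluorescence detection.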 The following applies: primary human HUVEC with PBMC; actives raise or lower the signal. In short, it runs like this: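 HUVEC co-cultured with PBMC were dosed with chemical, and CD69 was measured by ELISA with fluorescence read-out 24 h later. Bidirectional curve fitting used DMSO as negative control and activity baseline.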

Read-out in test [5]: Monocyte Chemoattractant Protein-1 (MCP1), CCL2 (gene 6347)
The test can be described thus: BSK_SAg_MCP1: BioMAP Diversity Plus: SAg Assay for Monocyte Chemoattractant Protein-1 (MCP1) Biomarker Activity (AID 2283090). The note with it: primary human HUVEC with PBMC; actives raise or lower the signal. In short, it runs like this: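 Values derive from bidirectional fitting of ELISA-measured MCP1 against DMSO controls. Readings were taken 24 h after dosing human vascular endothelial cells co-cultured with peripheral blood mononuclear cells under superantigen stimulation.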

Read-out in test [6]: E-selectin (Homo sapiens) (UniProt P16581)
The test can be described thus: BSK_SAg_Eselectin: BioMAP Diversity Plus: SAg Assay for Eselectin Biomarker Activity (AID 2283091). The note with it: primary human HUVEC with PBMC; actives raise or lower the signal. The gist of the method: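 E-selectin ELISA readout at 24 h post-dosing in human umbilical vein endothelial cell/PBMC co-culture; gain or loss of signal fitted relative to DMSO baseline.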

Read-out in test [7]: Monokine induced gamma interferon (MIG), CXCL9 (gene 4283)
The test can be described thus: BSK_SAg_MIG: BioMAP Diversity Plus: SAg Assay for Monokine induced gamma interferon (MIG) Biomarker Activity (AID 2283092). The following applies: primary human HUVEC with PBMC; actives raise or lower the signal. The gist of the method:
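HUVEC plus human PBMC co-culture, chemicals dosed and MIG (CXCL9) quantified by ELISA at 24 h. Bidirectional curve fitting against DMSO as negative control and baseline, so both gain and loss of signal count as activity.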

A short description of test [8]: BSK_SAg_PBMCCytotoxicity: PBMC Cytotoxicity Assessment in the BioMAP Diversity Plus: SAg Assay (AID 2283093).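 For AC50: PBMC superantigen activated with SEB plus TSST-1 one hour after compound addition.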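 Note: PBMC viability measured as Alamar Blue reduction fluorescence at 546/580 nm; fitted both ways against DMSO so a hit may be loss or gain of signal.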 The note with it: primary human HUVEC with PBMC. In short, it runs like this:
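Alamar Blue reduction (6 h, ex/em 546/580 nm) read after 90 h culture of PBMC pre-dosed 1 h then stimulated with SEB plus TSST-1, 20 ng/mL each. Gain or loss of signal fitted relative to DMSO.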

Read-out in test [9]: Interleukin-8 (IL8), CXCL8 (gene 3576)
The test can be described thus: BSK_SAg_IL8: BioMAP Diversity Plus: SAg Assay for Interleukin-8 (IL8) Biomarker Activity (AID 2283094). The following applies: primary human HUVEC with PBMC; actives raise or lower the signal. The gist of the method: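 Chemicals were dosed onto a human endothelial–PBMC co-culture, and IL-8 was quantified by ELISA after 24 h. Both increases and decreases were fitted relative to DMSO.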

Test [10] is described as follows: BSK_SAg_Proliferation: Cell Proliferation Assessment in the BioMAP Diversity Plus: SAg Assay (AID 2283095).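 Note: relative cell number as total protein by SRB absorbance in sub-confluent culture.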 The following applies: primary human HUVEC with PBMC. The gist of the method: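 Absorbance of sulforhodamine B at 560 nm reports total protein in a human vascular endothelial/PBMC co-culture after 96 h chemical exposure. Gain or loss of signal is fitted in both directions against DMSO.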

Test [11] is described as follows: BSK_SAg_SRB: Viability Assessment in the BioMAP Diversity Plus: SAg Assay (AID 2283096).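 Note: cells read one day after compound addition; hits may be either gain or loss of signal compared with DMSO.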 The note with it: primary human HUVEC with PBMC. In short, it runs like this: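 SRB absorbance at 560 nm served as the viability read-out. Cells (HUVEC plus peripheral blood mononuclear cells) were TCA-fixed and stained 24 h post-dosing; activity fitted in both directions against DMSO controls.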

For test [12], the target named is human CYP19A1, CYP19A1 (gene 1588) (UniProt P11511). The test can be described thus: NVS_ADME_hCYP19A1: NovaScreen (NVS) CYP450-related Enzyme Activity (ADME) Assay for human CYP19A1 (AID 2283098; active = hit-call score of the fitted dose curve at least 0.9, where 1 is the maximum). In short, it runs like this:
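Primary testing was in duplicate at a single 10 uM concentration, with actives followed up in concentration-response series. Fluorescence read-out of recombinant enzyme activity at 0.5 h, cell-free. Acetonitrile was the negative-control baseline.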

Test [13] concerns the target human CYP1A1, CYP1A1 (gene 1543) (UniProt P04798). The test can be described thus: NVS_ADME_hCYP1A1: NovaScreen (NVS) CYP450-related Enzyme Activity (ADME) Assay for human CYP1A1 (AID 2283100; active = hit-call score of the fitted dose curve at least 0.9, where 1 is the maximum). The gist of the method: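 Read-out: fluorescence intensity from enzymatic turnover of substrate by recombinant CYP1A1, loss of signal indicating inhibition. Incubation 1 h post-dose. Primary single-point 10 uM in duplicate; actives rerun singly with top concentration 20 uM.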

For test [14], the target named is human CYP2B6, CYP2B6 (gene 1555) (UniProt P20813). The experiment in a line: NVS_ADME_hCYP2B6: NovaScreen (NVS) CYP450-related Enzyme Activity (ADME) Assay for human CYP2B6 (AID 2283101; active = hit-call score of the fitted dose curve at least 0.9, where 1 is the maximum). The gist of the method:
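Recombinant human CYP2B6 with fluorogenic substrate, read by fluorescence intensity 1 h after dosing. Primary screen in duplicate at 10 uM, actives followed in concentration series; signal loss relative to acetonitrile control.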

In test [15] the target is human CYP2D6, CYP2D6 (gene 1565) (UniProt P10635). The test can be described thus: NVS_ADME_hCYP2D6: NovaScreen (NVS) CYP450-related Enzyme Activity (ADME) Assay for human CYP2D6 (AID 2283107; active = hit-call score of the fitted dose curve at least 0.9, where 1 is the maximum). The gist of the method: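 Fluorescence intensity read 1 h post-dosing; insect-cell-expressed recombinant protein with fluorogenic substrate, no cells. Activity is scored as signal loss relative to acetonitrile baseline, first at a single 10 uM concentration in duplicate, then as concentration series for confirmed actives.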

As a reminder, the AC50 is the midpoint of the concentration-response curve, whichever way the signal moves.

Molecules are shown by their SMILES. Results filed as inconclusive are left out. Active and inactive are the calls of the source. Rule for the calls, unless noted: active = hit-call score of the fitted dose curve at least 0.9, where 1 is the maximum; inactive = score below 0.9.

Chain of E-selectin (Homo sapiens) (P16581 whole entry, looked up): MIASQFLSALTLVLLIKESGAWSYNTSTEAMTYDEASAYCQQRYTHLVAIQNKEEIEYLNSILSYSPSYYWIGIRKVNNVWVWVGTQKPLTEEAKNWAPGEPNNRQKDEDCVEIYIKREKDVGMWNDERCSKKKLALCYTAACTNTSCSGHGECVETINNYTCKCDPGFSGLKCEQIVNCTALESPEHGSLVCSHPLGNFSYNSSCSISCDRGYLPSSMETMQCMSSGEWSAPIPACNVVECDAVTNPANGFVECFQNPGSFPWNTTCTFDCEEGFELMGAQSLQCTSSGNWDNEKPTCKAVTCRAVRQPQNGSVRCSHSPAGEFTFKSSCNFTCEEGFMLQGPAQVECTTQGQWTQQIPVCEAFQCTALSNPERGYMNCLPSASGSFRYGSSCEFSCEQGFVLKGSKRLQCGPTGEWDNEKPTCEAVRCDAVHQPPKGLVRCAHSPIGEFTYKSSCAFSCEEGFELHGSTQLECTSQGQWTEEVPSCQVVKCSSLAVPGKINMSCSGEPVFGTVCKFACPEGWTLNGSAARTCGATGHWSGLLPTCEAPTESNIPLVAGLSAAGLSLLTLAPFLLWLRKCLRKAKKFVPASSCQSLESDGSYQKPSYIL
Chain of Tumor necrosis factor (Homo sapiens) (P01375 whole entry, looked up): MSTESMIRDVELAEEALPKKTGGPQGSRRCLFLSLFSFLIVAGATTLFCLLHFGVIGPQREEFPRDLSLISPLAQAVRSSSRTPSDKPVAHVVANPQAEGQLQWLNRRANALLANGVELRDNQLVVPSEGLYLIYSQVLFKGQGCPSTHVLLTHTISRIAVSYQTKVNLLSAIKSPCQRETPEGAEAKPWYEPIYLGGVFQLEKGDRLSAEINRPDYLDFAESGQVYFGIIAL
Chain of human CYP1A1, CYP1A1 (gene 1543) (P04798 whole entry, looked up): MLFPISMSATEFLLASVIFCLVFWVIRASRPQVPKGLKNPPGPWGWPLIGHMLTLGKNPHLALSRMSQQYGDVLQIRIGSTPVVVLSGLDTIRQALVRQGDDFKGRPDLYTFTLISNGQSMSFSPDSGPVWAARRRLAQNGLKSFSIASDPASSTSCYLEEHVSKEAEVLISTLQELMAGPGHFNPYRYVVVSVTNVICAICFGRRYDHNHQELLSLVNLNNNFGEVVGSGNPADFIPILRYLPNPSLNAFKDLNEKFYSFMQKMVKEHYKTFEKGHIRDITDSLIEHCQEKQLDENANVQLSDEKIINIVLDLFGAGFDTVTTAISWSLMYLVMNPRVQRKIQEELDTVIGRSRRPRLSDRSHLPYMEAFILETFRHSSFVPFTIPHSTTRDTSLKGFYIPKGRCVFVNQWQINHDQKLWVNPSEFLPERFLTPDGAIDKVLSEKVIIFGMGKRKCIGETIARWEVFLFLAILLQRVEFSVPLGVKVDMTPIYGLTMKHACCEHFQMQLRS
Chain of human CYP19A1, CYP19A1 (gene 1588) (P11511 whole entry, looked up): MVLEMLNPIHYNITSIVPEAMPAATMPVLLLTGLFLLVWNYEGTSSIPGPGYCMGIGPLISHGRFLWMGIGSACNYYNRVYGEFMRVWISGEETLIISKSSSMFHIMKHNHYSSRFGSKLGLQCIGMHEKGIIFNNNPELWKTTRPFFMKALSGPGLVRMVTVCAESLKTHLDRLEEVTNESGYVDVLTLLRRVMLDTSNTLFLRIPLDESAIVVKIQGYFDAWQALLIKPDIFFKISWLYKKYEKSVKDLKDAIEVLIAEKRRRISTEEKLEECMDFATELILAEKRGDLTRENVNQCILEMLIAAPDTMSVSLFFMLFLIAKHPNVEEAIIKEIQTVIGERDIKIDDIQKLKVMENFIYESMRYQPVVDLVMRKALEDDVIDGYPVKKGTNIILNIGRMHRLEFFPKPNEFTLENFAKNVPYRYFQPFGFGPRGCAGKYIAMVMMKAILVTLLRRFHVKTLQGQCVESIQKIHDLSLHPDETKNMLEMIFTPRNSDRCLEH
Chain of human CYP2B6, CYP2B6 (gene 1555) (P20813 whole entry, looked up): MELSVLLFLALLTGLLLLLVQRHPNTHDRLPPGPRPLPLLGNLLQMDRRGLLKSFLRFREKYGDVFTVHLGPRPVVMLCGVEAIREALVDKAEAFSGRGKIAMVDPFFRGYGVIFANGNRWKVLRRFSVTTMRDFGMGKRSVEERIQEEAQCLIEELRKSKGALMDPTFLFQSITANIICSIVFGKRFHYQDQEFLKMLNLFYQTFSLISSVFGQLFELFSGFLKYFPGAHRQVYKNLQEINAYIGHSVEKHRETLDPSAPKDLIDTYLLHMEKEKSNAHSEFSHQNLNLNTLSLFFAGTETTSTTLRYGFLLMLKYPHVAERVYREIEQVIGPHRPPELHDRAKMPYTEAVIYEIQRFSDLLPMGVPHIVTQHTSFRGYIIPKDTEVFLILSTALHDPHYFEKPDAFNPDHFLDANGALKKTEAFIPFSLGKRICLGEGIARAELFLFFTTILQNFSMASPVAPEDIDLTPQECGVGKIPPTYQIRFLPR
Chain of human CYP2D6, CYP2D6 (gene 1565) (P10635 whole entry, looked up): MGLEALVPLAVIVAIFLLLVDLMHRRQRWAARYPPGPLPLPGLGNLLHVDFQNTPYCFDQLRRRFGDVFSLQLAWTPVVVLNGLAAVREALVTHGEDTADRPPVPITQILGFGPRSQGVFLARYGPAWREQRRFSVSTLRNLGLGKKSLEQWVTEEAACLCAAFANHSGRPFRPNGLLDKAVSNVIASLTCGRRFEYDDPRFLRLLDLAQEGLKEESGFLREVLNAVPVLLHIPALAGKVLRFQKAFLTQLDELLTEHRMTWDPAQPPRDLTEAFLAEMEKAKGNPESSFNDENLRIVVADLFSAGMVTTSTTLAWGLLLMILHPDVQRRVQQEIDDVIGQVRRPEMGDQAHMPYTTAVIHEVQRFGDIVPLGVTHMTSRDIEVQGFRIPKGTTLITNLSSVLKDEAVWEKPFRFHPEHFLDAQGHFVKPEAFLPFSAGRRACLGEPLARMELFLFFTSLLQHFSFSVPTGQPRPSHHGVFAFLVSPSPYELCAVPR

As for `ClC1=C(Cl)[C@]2(Cl)[C@H]3[C@H]([C@@H]4C=C[C@H]3C4)[C@@]1(Cl)C2(Cl)Cl`, the outcome in test [1] was inactive. The AC50 in test [2] was 31.2 µM (active); in test [3], 31.5 µM (active); in test [4] it was 29.8 µM (active); with CD38, CD38 (gene 952), 16.8 µM (active); with CD40, CD40 (gene 958), 27.9 µM (active); with CD69, CD69 (gene 969), 27.5 µM (active). In addition, the AC50 in [5] is 31.3 µM (active); in [6] it was 32.7 µM (active); in test [7] it was 35 µM (active); in test [8] it was 15.4 µM (active); in test [9], 30.9 µM (active); in test [10], 15 µM (active). For the same compound, in test [11], the AC50 was 25.8 µM (active).
`CS(=O)(=O)NC(=O)c1cc(Oc2ccc(C(F)(F)F)cc2Cl)ccc1[N+](=O)[O-]`: the outcome in [1] is “inactive”; in test [2], “inactive”; in [3] it was “inactive”; in test [4], “inactive”; with CD38, CD38 (gene 952), “inactive”; with CD40, CD40 (gene 958), “inactive”. Also, the outcome with CD69, CD69 (gene 969) was “inactive”; in test [5] it was “inactive”; in test [6], “inactive”; in test [7], “inactive”; in test [8], “inactive”; in test [9], “inactive”. The result in [10], in test [11] and in test [12] was inactive.
Regarding `COP(=S)(OC)SCN1C(=O)c2ccccc2C1=O`, the outcome in test [1] was “inactive”; in test [2], “inactive”; in test [3], “inactive”; in test [4] it was “inactive”; with CD38, CD38 (gene 952) it was “inactive”; with CD40, CD40 (gene 958) it was “inactive”. In addition, the outcome in the test with CD69, CD69 (gene 969) is “inactive”; in test [5], “inactive”; in [6], “inactive”; in [7], “inactive”; in test [8] it was “inactive”; in test [9], “inactive”. Also, the result in [10] and in test [11] was inactive. For the same compound, the results for the AC50 in test [13], in [14] and in test [15] were 3.41 µM (active), 766 nM (active) and 6.97 µM (active), respectively.
For the compound `[O-][Cl+]O`, the outcome is “inactive” in test [1]; “inactive” in test [2]; “inactive” in [4]; “inactive” with CD38, CD38 (gene 952); “inactive” in the test with CD40, CD40 (gene 958); “inactive” with CD69, CD69 (gene 969). The result in [5], in test [6], in test [7], in test [8], in test [9] and in [10] was inactive. The outcome in test [11] was inactive.
Regarding `Cc1ccc([N+](=O)[O-])cc1`, the outcome in test [1] was “inactive”; in test [2] it was “inactive”; in [4] it was “inactive”; with CD38, CD38 (gene 952), “inactive”; with CD40, CD40 (gene 958), “inactive”; with CD69, CD69 (gene 969) it was “inactive”. The outcome in [5], in [6], in test [7], in test [8], in [9] and in test [10] was inactive. Moreover, the outcome in test [11] was inactive.

For the origin of these results see PubChem BioAssay (EPA / NIEHS).
